Results as given in PubChem BioAssay (Tox21).
Where “and” joins values, the source holds several entries; their conditions need not be identical. Equal values may be shown once. Records with an inconclusive call do not appear. Where a call stands in place of a potency, no number is given. Some structures have more than one record in an assay (separate samples or runs), and their calls can disagree. Calls of active or inactive are those of the source. Unless noted, the call rests on the fitted dose curve; in most records, active means well fitted curve in the direction sought with a large enough effect in the repeat runs; inconclusive means weak or mixed curves; inactive means no such curve, though single readings can be large; an effect the other way counts as inactive or inconclusive.

Assays:
[1] = qHTS assay to identify small molecule agonists of H2AX - cell viability counter screen (AID 1224847; calls by dose curve; further: nearly all actives have a fitted effect of over 30% in size; further: potency means the concentration at half of the fitted maximal effect)
Outline: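 We seed wild-type CHO-K1 cells overnight, treat them for 3 hr at 37C with compounds in 15-concentration series, and quantify remaining viability by CellTiter-Glo luminescence.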

[2] = qHTS assay to identify small molecule antagonists of the estrogen related receptor (ERR) signaling pathway from Tox21 library (AID 1224848); further: nearly all actives have a fitted effect of over 50% in size; further: potency means the concentration at half of the fitted maximal effect
Outline: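 Compounds dissolved in DMSO are pin-transferred onto ERR reporter cells (2,000 per well) that have settled for 6 h at 37 C. Plates then incubate 18 h at 37 C before ONE-Glo luciferase reagent and a luminescence read 30 min later.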

[3] = qHTS assay to identify small molecule agonists of the estrogen related receptor (ERR) signaling pathway from Tox21 library (AID 1224849; calls by dose curve; further: nearly all actives have a fitted effect of over 15% in size); conditions: ERR reporter cell line, ONE-Glo luciferase, 18 h
Outline: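 Tox21 compounds tested for ERR agonism in an NTP reporter cell line: 18 h treatment at 37 C, then ONE-Glo luminescence.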

[4] = A CellTox Green Cytotoxicity Assay to monitor cytotoxicity in HEK293 cells - 0 hour (AID 1224869); further: nearly all actives have a fitted effect of over 50% in size
Outline: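 Tox21 screen in HEK293: membrane-impermeant cyanine dye fluoresces on binding dead-cell DNA; compound pinned 5 h post-seeding, plates held at 37 C, signal read repeatedly through 40 h.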

[5] = qHTS RealTime-Glo MT Cell Viability Assay in HepG2 cells - 24 hour (AID 1224867); further: nearly all actives have a fitted effect of over 50% in size; further: potency means the concentration at half of the fitted maximal effect
Outline: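 qHTS, HepG2, 600 cells/well, RealTime-Glo (NanoLuc + prosubstrate) added with cells; 5 h preincubation; DMSO compound addition; 37 C; luminescence at 0/8/16/24/32/40 h.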

[6] = qHTS RealTime-Glo MT Cell Viability Assay in HepG2 cells - 40 hour (AID 1224870); further: nearly all actives have a fitted effect of over 50% in size; further: potency means the concentration at half of the fitted maximal effect
Outline: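 HepG2 cells (600/well) mixed with RealTime-Glo MT reagent, settled 5 h at 37 C/5% CO2 before compound addition. Nonlytic NanoLuc luminescence from viable-cell prosubstrate reduction read repeatedly during 40 h treatment at 37 C.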

[7] = qHTS RealTime-Glo MT Cell Viability Assay in HEK293 cells - 32 hour (AID 1224868); further: nearly all actives have a fitted effect of over 50% in size; further: potency means the concentration at half of the fitted maximal effect
Outline: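 Assay medium contained NanoLuc luciferase plus cell-permeant prosubstrate, added with HEK293 cells at 600 cells/well. After 5 h at 37 C/5% CO2 compounds were added; plates stayed at 37 C for 40 h with serial luminescence reads.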

[8] = qHTS assay to identify small molecule agonists of the hypoxia (HIF-1) signaling pathway (AID 1224846; active means well fitted activation curve with a large enough effect in the signal ratio in the repeat runs, not every such curve was filed as active; the % refers to the signal ratio)
Outline: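 Reporter induction in HRE-bla ME-180 cells is taken as agonism: cells sit 5 hrs after plating, receive compounds or DMSO only, incubate 17 hrs at 37C under 5% CO2, and are loaded with CCF4-AM for beta-lactamase FRET measurement.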

[9] = at 92.4 µM (top of the series) unless noted

Question: What does the source list for `CC[C@H]1C[C@@H]2C[C@H]3c4[nH]c5ccc(OC)cc5c4CCN(C2)[C@@H]13`?
Answer: Potency [1]: inactive; Potency [2]: 30.1 µM (active); activity change, positive = activation [3, 9]: -44.1% (inactive); Potency [4]: inactive

Question: Which Potency [2] does the source give for `ClC(Cl)=C(c1ccc(Cl)cc1)c1ccc(Cl)cc1` here?
Answer: inactive

Question: What about the activity change, positive = activation [3, 9] of the same compound?
Answer: -26.1% (inactive) and 7.66% (inactive)

Question: What about the Potency [5] of the same compound?
Answer: inactive

Question: And the Potency [4]?
Answer: inactive

Question: And the Potency [6]?
Answer: inactive

Question: Which Potency [1] does the source give for `O=C/C(Cl)=C(/Cl)C(=O)O` here?
Answer: inactive

Question: What about the Potency [2] of the same compound?
Answer: inactive

Question: What about the activity change, positive = activation [3, 9] of the same compound?
Answer: -23.8% (inactive) and 0.311% (inactive)

Question: What about the Potency [5] of the same compound?
Answer: inactive

Question: And the Potency [4]?
Answer: inactive

Question: What about the Potency [6] of the same compound?
Answer: inactive

Question: What does the source list for `O=[N+]([O-])O.O=[N+]([O-])O.[Cd]`?
Answer: Potency [7]: 49 µM (active); Potency [4]: inactive; Potency [6]: inactive

Question: Which results are given for `c1ccc(Nc2ccc3ccccc3c2)cc1`?
Answer: Potency [1]: 100 µM (active) and 80 µM (active); Potency [2]: inactive; activity change, positive = activation [3, 9]: 53.3% (active) and 56% (active); Potency [5]: inactive; Potency [4]: inactive; Potency [6]: inactive

Question: Which results are given for `Clc1ccc(CSC(Cn2ccnc2)c2ccc(Cl)cc2Cl)cc1` (stereo not drawn)?
Answer: Potency [1]: 49.2 µM (active); Potency [4]: inactive

Question: What does the source list for `[Cl][Sb]([Cl])[Cl]`?
Answer: Potency [1]: inactive; Potency [5]: inactive; Potency [4]: inactive; Potency [6]: inactive

Question: What does the source list for `CCC(C)c1cc([N+](=O)[O-])cc([N+](=O)[O-])c1OC(=O)C=C(C)C` (stereo not drawn)?
Answer: Potency [1]: 56.6 µM (active); Potency [5]: 49 µM (active); Potency [7]: 21.9 µM (active); Potency [4]: inactive; Potency [6]: 49 µM (active)

Question: With `CC(C)CC(C)Nc1ccc(Nc2ccccc2)cc1` (stereo not drawn) as the compound, how does the Potency [1] read?
Answer: 78.7 µM (active)

Question: What about the Potency [2] of the same compound?
Answer: 47.7 µM (active)

Question: What about the activity change, positive = activation [3, 9] of the same compound?
Answer: -75.8% (inactive)

Question: And the Potency [7]?
Answer: 21.5 µM (active)

Question: And the Potency [4]?
Answer: inactive

Question: Which Potency [5] does the source give for `CC1(C)CC/C(=C/c2ccc(Cl)cc2)C1(O)Cn1cncn1` (stereo not drawn) here?
Answer: inactive

Question: And the Potency [4]?
Answer: inactive

Question: And the Potency [6]?
Answer: inactive

Question: Which Potency [1] does the source give for `O=C1c2ccccc2C(=O)C1C(=O)C(c1ccccc1)c1ccc(Cl)cc1` (stereo not drawn) here?
Answer: inactive

Question: What about the Potency [2] of the same compound?
Answer: 9.69 µM (active)

Question: What about the activity change, positive = activation [3, 9] of the same compound?
Answer: -59.3% (inactive)

Question: What about the Potency [5] of the same compound?
Answer: inactive

Question: And the Potency [7]?
Answer: inactive

Question: What about the Potency [4] of the same compound?
Answer: inactive

Question: And the Potency [6]?
Answer: inactive

Question: Which Potency [1] does the source give for `CC(Cc1ccc(C(C)(C)C)cc1)CN1C[C@@H](C)O[C@@H](C)C1` (stereo partly drawn) here?
Answer: 63.5 µM (active)

Question: What about the activity change, positive = activation [3, 9] of the same compound?
Answer: -8.81% (inactive)

Question: And the Potency [5]?
Answer: inactive

Question: What about the Potency [7] of the same compound?
Answer: inactive

Question: And the Potency [4]?
Answer: inactive

Question: And the Potency [6]?
Answer: inactive

Question: For `O=[N+]([O-])c1c2ccccc2cc2ccccc12`, which Potency [2] is on record?
Answer: inactive

Question: And the Potency [5]?
Answer: inactive

Question: And the Potency [7]?
Answer: inactive

Question: And the Potency [4]?
Answer: inactive

Question: What about the Potency [6] of the same compound?
Answer: inactive

Question: Which results are given for `CC(=O)c1cc(C(C)(C)C)cc2c1CCC2(C)C`?
Answer: Potency [2]: inactive; activity change, positive = activation [3, 9]: -2.02% (inactive); Potency [5]: inactive; Potency [4]: inactive; Potency [6]: inactive

Question: With `CNC(C)Cc1ccc2c(c1)OCO2` (stereo not drawn) as the compound, how does the Potency [1] read?
Answer: inactive

Question: And the Potency [5]?
Answer: inactive

Question: And the Potency [7]?
Answer: inactive

Question: What about the Potency [4] of the same compound?
Answer: inactive

Question: What about the Potency [6] of the same compound?
Answer: inactive

Question: Which results are given for `Clc1ccc(C(c2ccccc2Cl)C(Cl)(Cl)Cl)cc1` (stereo not drawn)?
Answer: Potency [1]: 101 µM (active) and 66.2 µM (active); Potency [2]: 61.5 µM (active) and 40.2 µM (active); activity change, positive = activation ([3]; at 42.5 µM (top of the series)): -15.1% (inactive); activity change, positive = activation ([3]; at 92.4 µM (top of the series)): -41.5% (inactive); Potency [5]: inactive; Potency [7]: 49.3 µM (active) and inactive; Potency [4]: inactive; Potency [6]: inactive

Question: For `CC(=O)O[C@H]1CC[C@@]2(C)C(=CC[C@@H]3[C@@H]2CC[C@]2(C)C(=O)CC[C@@H]32)C1`, which Potency [1] is on record?
Answer: 101 µM (active)

Question: And the Potency [5]?
Answer: inactive

Question: What about the Potency [4] of the same compound?
Answer: inactive

Question: What about the Potency [6] of the same compound?
Answer: inactive

Question: Which results are given for `S=C(SSC(=S)N1CCCCC1)N1CCCCC1`?
Answer: Potency [2]: 0.473 µM (active); activity change, positive = activation [3, 9]: -70.7% [at 42.5 µM] (inactive); Potency [7]: 15.1 µM (active); Potency [4]: inactive; Potency [6]: 0.213 µM (active)

Question: With `CCN(CC)C(=S)[S-].CCN(CC)C(=S)[S-].[Zn+2]` as the compound, how does the Potency [1] read?
Answer: 50 µM (active)

Question: And the Potency [5]?
Answer: 13.7 µM (active)

Question: What about the Potency [7] of the same compound?
Answer: 4.86 µM (active)

Question: What about the Potency [4] of the same compound?
Answer: inactive

Question: What about the Potency [6] of the same compound?
Answer: 10.9 µM (active)

Question: With `Oc1c(Br)c(Br)c(Br)c(Br)c1Br` as the compound, how does the Potency [1] read?
Answer: 80.5 µM (active)

Question: What about the Potency [5] of the same compound?
Answer: inactive

Question: And the Potency [4]?
Answer: inactive

Question: What about the Potency [6] of the same compound?
Answer: inactive

Question: With `CCCCOCN(C(=O)CCl)c1c(CC)cccc1CC` as the compound, how does the outcome [8] read?
Answer: inactive

Question: And the Potency [2]?
Answer: 27.3 µM (active)

Question: What about the activity change, positive = activation [3, 9] of the same compound?
Answer: -62.9% (inactive)

Question: What about the Potency [7] of the same compound?
Answer: inactive

Question: And the Potency [4]?
Answer: inactive

Question: And the Potency [6]?
Answer: inactive

Question: Which Potency [2] does the source give for `CC(C)(O)c1cnn2c(-c3ccc(F)c(-c4c(F)cccc4C#N)c3)cnc2n1` here?
Answer: 27.3 µM (active)

Question: What about the activity change, positive = activation [3, 9] of the same compound?
Answer: -53.4% (inactive)

Question: What about the Potency [5] of the same compound?
Answer: inactive

Question: What about the Potency [7] of the same compound?
Answer: 5.49 µM (active)

Question: And the Potency [4]?
Answer: inactive

Question: And the Potency [6]?
Answer: inactive

Question: For `COc1cccc(C(=O)CCN[C@@H](C)[C@H](O)c2ccccc2)c1`, which Potency [2] is on record?
Answer: inactive

Question: And the activity change, positive = activation [3, 9]?
Answer: 2.02% [at 42.5 µM] (inactive)

Question: What about the Potency [4] of the same compound?
Answer: inactive

Question: And the Potency [6]?
Answer: 23.9 µM (active)

Question: With `Oc1ccc(C2(c3ccc(O)cc3)c3ccccc3-c3ccccc32)cc1` as the compound, how does the Potency [1] read?
Answer: 89.8 µM (active)

Question: What about the activity change, positive = activation [3, 9] of the same compound?
Answer: -78.7% (inactive)

Question: What about the Potency [5] of the same compound?
Answer: 54.9 µM (active)

Question: And the Potency [7]?
Answer: 43.6 µM (active)

Question: And the Potency [4]?
Answer: inactive
